Compound activity from PubChem.
Shown are actives, neighbours in structure and some others; about 3% of the full set was active somewhere.
PAFAH2 inh = PAFAH2 (human) inhibition | Q99487 | recombinant PAFAH2, FP-rhodamine activity probe, fluorescence polarization | inhibition, % at 3.39 µM | hit rate 0.99% among 340,000;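 active means inhibition above the mean over all tested compounds plus 3 SD, cut at about 30% in these data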;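 further: inhibitors block probe labeling of enzyme so polarization drops; 0% = enzyme with DMSO and 100% = wells lacking PAFAH2 protein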
PP5 inh = blocks human protein phosphatase 5 activity. AID 1987. inhibition, % at 6.7 µM. hit rate 0.18% among 320,000. purified PP5c, OMFP substrate fluorescence. P53041;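 active means inhibition above the campaign's mean inhibition across all tested compounds plus 3 SD, cut at about 9.5% in these data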;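 further: 0% = DMSO only and 100% = 100 µM cantharidin control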
Target sequence (P53041 whole entry, looked up): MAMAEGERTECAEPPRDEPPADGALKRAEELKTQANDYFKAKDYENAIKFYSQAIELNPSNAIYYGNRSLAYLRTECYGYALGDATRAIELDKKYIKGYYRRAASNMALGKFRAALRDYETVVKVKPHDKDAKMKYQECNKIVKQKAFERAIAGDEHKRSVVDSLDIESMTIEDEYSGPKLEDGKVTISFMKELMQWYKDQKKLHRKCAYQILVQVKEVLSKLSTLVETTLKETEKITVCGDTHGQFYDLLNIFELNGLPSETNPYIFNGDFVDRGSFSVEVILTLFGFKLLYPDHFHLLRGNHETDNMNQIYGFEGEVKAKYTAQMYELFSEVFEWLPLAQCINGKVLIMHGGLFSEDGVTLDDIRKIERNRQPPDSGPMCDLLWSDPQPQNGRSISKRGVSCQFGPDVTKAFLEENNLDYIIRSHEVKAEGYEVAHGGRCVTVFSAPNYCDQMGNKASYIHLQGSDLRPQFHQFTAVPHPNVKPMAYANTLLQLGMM
PAFAH1B3 inh = PAFAH1B3 (human) inhibition; AID 492972; inhibition, % at 3.39 µM; recombinant PAFAH1B3, FP-rhodamine probe, fluorescence polarization; hit rate 0.28% among 340,000;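 active means inhibition above the screen-wide average of all tested compounds plus 3 SD, cut at about 25% in these data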;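 further: 0% = enzyme with DMSO only and 100% = wells lacking PAFAH1B3 protein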
CTSL1 counter = counter-screen for PFM18AAP inhibitors: inhibitors of F. hepatica cathepsin L1; recombinant F. hepatica cathepsin L1, Z-Leu-Arg-MCA fluorescence; inhibition, % at 5.96 µM; hit rate 0.49% among 300,000; AID 1906;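 active means inhibition above the mean of all tested compounds plus 3 SD, set per screening campaign, cut at about 17% in these data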;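 further: 0% = plate median of test compound wells and 100% = 1 µM Z-Phe-Ala-diazomethylketone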
PAFAH1B2 inh = inhibitors of human PAFAH1B2 | hit rate 1.2% among 340,000 | recombinant PAFAH1B2, FP-rhodamine activity probe, fluorescence polarization | P68402 | inhibition, % at 3.39 µM;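 active means inhibition above the mean of all tested compounds plus 3 SD, cut at about 24% in these data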;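 further: 0% = enzyme with DMSO and 100% = wells lacking PAFAH1B2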
pPAFAH inh = inhibitors of human plasma PAF acetylhydrolase (pPAFAH); hit rate 1.5% among 330,000; AID 463082; recombinant pPAFAH, FP-rhodamine probe fluorescence polarization; inhibition, % at 3.39 µM; Q13093;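 active means inhibition above the mean inhibition across the screen plus 3 SD, cut at about 25% in these data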;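 further: inhibitors block binding of the rhodamine activity-based probe so polarization drops; 0% = enzyme with DMSO and 100% = wells lacking pPAFAH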
PAFAH2 confirm = PAFAH2 (human) inhibition, confirmed | shares compounds with PAFAH2 inh | recombinant PAFAH2, FP-rhodamine activity probe, fluorescence polarization | inhibition, % at 3.39 µM | hit rate 65% among 2,300 | AID 493030;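 active means mean inhibition over three repeats above a set limit taken from the earlier primary screen, cut at about 30% in these data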;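 further: inhibitor blocks binding of rhodamine activity probe so polarization falls; 0% = enzyme with DMSO and 100% = wells lacking PAFAH2 protein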
Numbers without * were called inactive; . = not tested or not shown.

SMILES | PAFAH2 inh | PP5 inh | PAFAH1B3 inh | CTSL1 counter | PAFAH1B2 inh | pPAFAH inh | PAFAH2 confirm
CN(C)S(=O)(=O)c1cccc(NC(=O)COC(=O)/C=C/c2ccc(Br)o2)c1 | 40* | 1 | -3 | -6 | 0 | 2 | 35*
Cc1nn(-c2ccccc2)c(C)c1C(=O)OCC(=O)Nc1ccccc1 | 55* | 2 | 3 | . | 7 | 2 | 43*
Cc1ccc(C(=O)O/N=C(\N)Cc2cccs2)cc1[N+](=O)[O-] | 36* | 0 | 5 | -2 | 3 | 13 | 12
CCC1(CC)Cc2ccccc2C2=C(C(=O)N3CCCCC3)C(=O)C(=O)N21 | 4 | 0 | 4 | 2 | 17 | 3 | .
C=CCn1c(C)cc(C(=O)COC(=O)/C=C/c2c(C)nn(C3CCS(=O)(=O)C3)c2Cl)c1C (configuration not stated) | 53* | 1 | 2 | -3 | -4 | 6 | 43*
COc1ccc(C(=O)N/N=C/c2c[nH]c3ccccc23)cc1 | 9 | 1 | 7 | 9 | 7 | -1 | .
COc1ccccc1CC(=O)Nc1ccc([N+](=O)[O-])cc1O | 34* | 4 | 5 | 1 | 11 | -3 | 15
Cc1nc(-c2cccc(S(=O)(=O)N3CCOCC3)c2)cs1 | 0 | 2 | 4 | -6 | 6 | 2 | .
O=C(CN(Cc1cccs1)C(=O)CNS(=O)(=O)c1ccc(Cl)cc1)NCc1ccco1 | 30* | -1 | 1 | 1 | 16 | 5 | 28
Cc1ccc(C(=O)OCC(=O)Nc2cc(F)ccc2F)cc1NC(=O)c1ccco1 | 78* | 2 | -2 | -4 | 2 | -1 | 70*
O=C(OCC(=O)c1ccc(Cl)s1)c1ccc(CO)cc1 | 61* | 0 | 5 | 0 | 5 | -1 | 51*
CCOc1cc(C(=O)N2CCC(CC3CC(c4ccccc4)=NO3)(C(=O)NCc3ccc(OC)cc3)CC2)cc(OCC)c1OCC (configuration not stated) | 30* | 1 | -2 | 5 | 9 | 8 | -6
Cn1c(=O)c(C(=O)c2ccccc2)c(O)c2ccccc21 | . | 0 | . | -2 | . | -4 | .
Cc1ccc(S(=O)(=O)N2CCC(C)CC2)cc1[N+](=O)[O-] | -10 | . | -3 | . | 19 | . | .
CC1C=CCC2C(=O)N(c3ccc(Cl)cc3O)C(=O)C12 (configuration not stated) | 35* | 1 | 9 | -1 | 7 | 3 | 23
O=C(C(=NNc1ccccc1)c1ccccc1)c1ccccc1 | 10 | . | 7 | . | -1 | . | .
Nc1c(Cl)cc(-c2csc(NCCc3nc4cc(Cl)c(Cl)cc4n3CCCO)n2)cc1Cl | -1 | 6 | 9 | 1 | 6 | -4 | .
Cc1ccccc1NC(=O)COC(=O)c1ccccc1SCC(=O)N1CCCC1 | 44* | 1 | -4 | -4 | 6 | 5 | 41*
Cc1ccc(NC(=O)C2CCN(S(=O)(=O)c3c(C)nn(C)c3C)CC2)c(Cl)c1 | -5 | 2 | 7 | -5 | 3 | 13 | .
CCN(CC)c1ccc(C(=O)OCC(=O)N2CCCC2)cc1 | 36* | -1 | 3 | 2 | 0 | 11 | 20
CC(NC(=O)COC(=O)c1cccc(S(=O)(=O)N2CCCC2)c1)c1ccccc1 (configuration not stated) | 53* | . | 9 | . | 5 | 10 | 40*
COc1ccccc1CNC(=O)COC(=O)c1ccc(NC(N)=O)cc1 | 56* | -2 | -3 | -3 | 2 | 0 | 52*
O=C(COC(=O)Cc1ccc(S(=O)(=O)N2CCOCC2)s1)Nc1ccccc1Cl | 1 | . | 2 | . | 1 | 7 | .
C/C(=N\OC(=O)c1ccc(F)cc1)c1sc(-c2ccc(Cl)cc2)nc1C | 0 | -1 | 3 | -1 | 3 | 3 | .
CCCSc1nc(N)nc2c1ncn2C1OC(CO)C(O)C1O (configuration not stated) | 6 | . | 2 | . | -1 | . | .
SMILES | PAFAH2 inh | PP5 inh | PAFAH1B3 inh | CTSL1 counter | PAFAH1B2 inh | pPAFAH inh | PAFAH2 confirm
O=c1c2c([nH]c3ccccc13)C(=C1CCCC1)CC2 | 33* | 2 | 12 | 3 | 9 | 16 | 7
C/C(=N\NC(=O)c1cccc(F)c1)c1ccc(NC(=O)Cc2ccccc2)cc1 | -1 | . | -6 | . | 4 | . | .
CCc1ccc(O)c(N=Cc2ccccc2O)c1 | 9 | 1 | 6 | 3 | 2 | 13 | .
Nc1cc(=O)[nH]c(SCc2ccccc2Cl)n1 | 2 | 1 | -1 | 2 | 1 | -5 | .
O=C(c1ccccc1)N1CCN(S(=O)(=O)c2cccs2)CC1 | 6 | -2 | -7 | 1 | 3 | -2 | .
CCc1cc(=O)oc2c3c(cc(OCC(=O)NCCC(=O)O)c12)OC(C)(C)CC3 | 38* | 0 | 1 | -2 | 4 | 23 | 23
CCCc1cc(=O)[nH]c(Nc2ccc(N3CCCCC3)cc2)n1 | 7 | 4 | 8 | 3 | 4 | 8 | .
O=C(COC(=O)C1CC2C=CC1C2)NCc1ccco1 (configuration not stated) | 32* | -2 | 3 | -10 | 1 | 16 | 12
O=C(COC(=O)c1cccnc1Cl)Nc1ncc(Cl)cc1Cl | 9 | 0 | 0 | -7 | 6 | 4 | .
O=C(OCCN=C1NS(=O)(=O)c2ccccc21)c1cccs1 | 38* | -2 | 10 | 0 | 5 | 4 | 11
O=C(COC(=O)c1ccc2c(c1)OCCO2)Nc1cc(S(=O)(=O)N2CCOCC2)ccc1Cl | 64* | 4 | 3 | -1 | 2 | 4 | 44*
O=C(/C=C/c1ccccc1)OCCN=C1NS(=O)(=O)c2ccccc21 | 30* | 0 | 6 | -1 | 4 | 0 | 22
Cc1ccc(C(=O)COC(=O)c2ccc(Cl)c(N)c2)s1 | 32* | -1 | 8 | . | -2 | 7 | 22
COc1cc(/C=C/C(=O)OCC(=O)N2CCC(C)CC2)ccc1OCC#N | 42* | 0 | 9 | . | 1 | 0 | 22
COc1ccc(CCNC(=O)COC(=O)/C=C/c2ccc(OC)cc2OC)cc1 | 72* | . | 13 | . | 5 | 20 | 58*
O=C(c1ccc(COc2ccc(Cl)cc2Cl)o1)N1CCCC1 | 30* | . | -9 | . | 6 | . | 29
